From PubChem BioAssay (NCATS) come the findings set out here.

Results filed as inconclusive are left out. Activity calls are given as the source filed them. Calls come from the whole dose curve; as a rule, active = well fitted curve in the direction sought with a large enough effect; inconclusive = small, poorly fitted or top-dose-only effect, or another doubt; inactive = no such curve, though single readings can be large; an effect the other way counts as inactive or inconclusive.
Note: nearly all actives have a fitted effect of over 35% in size.
Potency is the fitted concentration of half-maximal effect.

The first assay in a line: Quantitative High-Throughput drug screen in 47 multiple myeloma cell lines against the NCATS MIPE library collection: KHM11_PLB cell viability assay (AID 1918962).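 For viability, % of DMSO control: 0% = media only wells and 100% = DMSO treated cells.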 The following applies: KHM11 myeloma cell viability, CellTiter-Glo ATP luminescence, 48 h; series mostly up to 45.8 µM; viability, % of DMSO control: at the top concentration. In outline:
(§1)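 Relative luminescence from CellTiter-Glo served as the viability signal, referenced to DMSO-treated (100%) and cell-free medium (0%) controls. Treatment lasted 48 hours at 37C with 500 cells per well.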
Background: ATP-based viability assays read luminescence as a measure of living cells.
For the compound `CN1C2CCC1CC(OC(=O)C(CO)c1ccccc1)C2` (configuration not stated), the “viability, % of DMSO control” value was 106% (inactive).
Turning to `O=C(Nc1ccc([N+](=O)[O-])cc1Cl)c1cc(Cl)ccc1O`, the Potency was 1.32 µM (active).
In the case of `CC[C@@]1(O)C(=O)OCc2c1cc1n(c2=O)Cc2cc3c(CN(C)C)c(O)ccc3nc2-1`, the Potency is 1.66 µM (active).
`CS(=O)(=O)Nc1ccc([N+](=O)[O-])cc1Oc1ccccc1`: the “viability, % of DMSO control” value was 100% (inactive).
On the same count and under the same terms, to `Cc1cc(C(C)(C)C)c(O)c(C)c1CC1=NCCN1` belongs 126% (inactive).
On to `CS(=O)(=O)CCNCc1ccc(-c2ccc3ncnc(Nc4ccc(OCc5cccc(F)c5)c(Cl)c4)c3c2)o1`, for which the Potency is 4.69 µM (active).
For the compound `CC(=O)OCC(CCn1cnc2cnc(N)nc21)COC(C)=O`, the “viability, % of DMSO control” value is 142% (inactive).
In the case of `O=C1c2c(O)ccc(O)c2C(=O)c2c(NCCNCCO)ccc(NCCNCCO)c21`, the Potency is 0.833 µM (active).
Consider `O=C(C1CCCCC1)N1CC(=O)N2CCc3ccccc3C2C1` (configuration not stated), for which the “viability, % of DMSO control” value is 148% (inactive).
For `Cc1cc(C(C)(C)C)cc(C)c1CC1=NCCN1`, the “viability, % of DMSO control” value is 116% (inactive).
Take `NC(=O)OCC(COC(N)=O)c1ccccc1`: the “viability, % of DMSO control” value was 99.3% (inactive).
As to `CC(C)C(=O)Nc1ccc([N+](=O)[O-])c(C(F)(F)F)c1`, the Potency is 6.62 µM (active).
Regarding `CC1(C)O[C@H]2CC(=O)OC[C@]23[C@H]2CC[C@@]4(C)[C@H](c5ccoc5)OC(=O)[C@H]5O[C@]54[C@]2(C)C(=O)C[C@@H]13`, the “viability, % of DMSO control” value is 120% (inactive).
As for `CCC1(c2ccccc2)C(=O)NCNC1=O`, the Potency was 5.26 µM (active).
On to `Cn1c(=O)c2[nH]cnc2n(C)c1=O`, for which the “viability, % of DMSO control” value was 104% (inactive).
For the compound `CC#C[C@]1(O)CC[C@H]2[C@@H]3CCC4=CC(=O)CCC4=C3[C@@H](c3ccc(N(C)C)cc3)C[C@@]21C`, the Potency was 1.87 µM (active).
For the compound `O=C(c1ccc(F)cc1)C1CCN(CCn2c(=O)[nH]c3ccccc3c2=O)CC1`, the “viability, % of DMSO control” value was 121% (inactive).
Take `NC(=O)NO`: the Potency was 2.96 µM (active).
On the same count and under the same terms, in the case of `CNCCCC12CCC(c3ccccc31)c1ccccc12` it was 26.4 µM (active).
As to `Cc1ccc(-c2cc(C(F)(F)F)nn2-c2ccc(S(N)(=O)=O)cc2)cc1`, the “viability, % of DMSO control” value was 93.9% (inactive).
Regarding `Nc1nc2c(ncn2COC(CO)CO)c(=O)[nH]1`, the Potency is 20.9 µM (active).
The same measure, in the same setting: in the case of `CN(C)CCCN1c2ccccc2CCc2ccc(Cl)cc21` it was 3.32 µM (active).

The next assay in a line: Quantitative High-Throughput drug screen in 47 multiple myeloma cell lines against the NCATS MIPE library collection: JIM3_ECACC cell viability assay (AID 1918963;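 for viability, percent of control: 100% = DMSO-only wells and 0% = media-only wells without cells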). The following applies: JIM3 myeloma viability, CellTiter-Glo ATP, 48 h; series mostly up to 45.8 µM; viability, percent of control: at the top concentration. In short, it runs like this:
as §1
On to `CN(C)CCOC(c1ccccc1)c1ccccc1`, for which the Potency was 23.5 µM (active).
`CN1C2CCC1CC(OC(=O)C(CO)c1ccccc1)C2` (configuration not stated): the “viability, percent of control” value was 100% (inactive).
Still for that read-out and setting: in the case of `CCN1CCCC1CNC(=O)c1cc(S(=O)(=O)CC)c(N)cc1OC` (configuration not stated) it was 134% (inactive).
In the case of `O=C(Nc1ccc([N+](=O)[O-])cc1Cl)c1cc(Cl)ccc1O`, the Potency was 0.59 µM (active).
The same measure, in the same setting: in the case of `O=C1Cc2cc(CCN3CCN(c4nsc5ccccc45)CC3)c(Cl)cc2N1` it was 23.5 µM (active); in that of `CC[C@@]1(O)C(=O)OCc2c1cc1n(c2=O)Cc2cc3c(CN(C)C)c(O)ccc3nc2-1`, 5.26 µM (active).
For the compound `CS(=O)(=O)Nc1ccc([N+](=O)[O-])cc1Oc1ccccc1`, the “viability, percent of control” value was 103% (inactive).
Same read-out and setting: to `Cc1cc(C(C)(C)C)c(O)c(C)c1CC1=NCCN1` belongs 112% (inactive).
On to `CS(=O)(=O)CCNCc1ccc(-c2ccc3ncnc(Nc4ccc(OCc5cccc(F)c5)c(Cl)c4)c3c2)o1`, for which the Potency is 1.18 µM (active).
For `CC(=O)OCC(CCn1cnc2cnc(N)nc21)COC(C)=O`, the “viability, percent of control” value is 129% (inactive).
For the compound `O=C1c2c(O)ccc(O)c2C(=O)c2c(NCCNCCO)ccc(NCCNCCO)c21`, the Potency was 1.87 µM (active).
Take `O=C(C1CCCCC1)N1CC(=O)N2CCc3ccccc3C2C1` (configuration not stated): the “viability, percent of control” value was 141% (inactive).
Take `Cc1cc(C(C)(C)C)cc(C)c1CC1=NCCN1`: the “viability, percent of control” value was 115% (inactive).
The same measure, in the same setting: in the case of `NC(=O)OCC(COC(N)=O)c1ccccc1` it was 103% (inactive).
In the case of `CC(C)C(=O)Nc1ccc([N+](=O)[O-])c(C(F)(F)F)c1`, the Potency is 8.33 µM (active).
Turning to `CC1(C)O[C@H]2CC(=O)OC[C@]23[C@H]2CC[C@@]4(C)[C@H](c5ccoc5)OC(=O)[C@H]5O[C@]54[C@]2(C)C(=O)C[C@@H]13`, the “viability, percent of control” value was 124% (inactive).
With `CCC1(c2ccccc2)C(=O)NCNC1=O`, the Potency is 4.69 µM (active).
With `CCOC(=O)Nc1ccc(NCc2ccc(F)cc2)nc1N`, the “viability, percent of control” value is 97.6% (inactive).
The same measure, in the same setting: to `Cn1c(=O)c2[nH]cnc2n(C)c1=O` belongs 114% (inactive).
For `CN1CCN(CCCN2c3ccccc3Sc3ccc(Cl)cc32)CC1`, the Potency is 23.5 µM (active).
On to `Clc1ccc2c(c1)C(N1CCNCC1)=Nc1ccccc1O2`, for which the Potency was 26.4 µM (active).
The same measure, in the same setting: in the case of `CC#C[C@]1(O)CC[C@H]2[C@@H]3CCC4=CC(=O)CCC4=C3[C@@H](c3ccc(N(C)C)cc3)C[C@@]21C` it was 1.18 µM (active).
On to `Cn1cnc2c1c(=O)[nH]c(=O)n2C`, for which the Potency is 16.6 µM (active).
With `O=C(c1ccc(F)cc1)C1CCN(CCn2c(=O)[nH]c3ccccc3c2=O)CC1`, the “viability, percent of control” value is 103% (inactive).
On the same count and under the same terms, in the case of `CN(CCOc1ccc(NS(C)(=O)=O)cc1)CCc1ccc(NS(C)(=O)=O)cc1` it was 109% (inactive).
As to `NC(=O)NO`, the Potency is 0.187 µM (active).
Same read-out and setting: in the case of `CNCCCC12CCC(c3ccccc31)c1ccccc12` it was 20.9 µM (active); in that of `Nc1nc2c(ncn2COC(CO)CO)c(=O)[nH]1`, 2.64 µM (active); in that of `CN(C)CCCN1c2ccccc2CCc2ccc(Cl)cc21`, 4.69 µM (active).
Regarding `COc1ccccc1N1CCN(CC(O)COc2cccc3ccccc23)CC1` (configuration not stated), the Potency was 5.26 µM (active).
